# CYP2C19 activ – cytochrome P450 2C19 (human) activation; P33261; recombinant CYP2C19, luciferin-H EGE luminescence; stronger effect = higher value; 0 = fully inhibited enzyme, 1 = untreated enzyme; activation factor at 5 µM; 96,000 tested, under 10 active;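 active means activation factor of at least 2 at 5 µM in the primary screen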;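 further: 0 = wells with 2.5 mM tranylcypromine and 1 = vehicle-only wells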
# Target sequence (P33261 whole entry, looked up): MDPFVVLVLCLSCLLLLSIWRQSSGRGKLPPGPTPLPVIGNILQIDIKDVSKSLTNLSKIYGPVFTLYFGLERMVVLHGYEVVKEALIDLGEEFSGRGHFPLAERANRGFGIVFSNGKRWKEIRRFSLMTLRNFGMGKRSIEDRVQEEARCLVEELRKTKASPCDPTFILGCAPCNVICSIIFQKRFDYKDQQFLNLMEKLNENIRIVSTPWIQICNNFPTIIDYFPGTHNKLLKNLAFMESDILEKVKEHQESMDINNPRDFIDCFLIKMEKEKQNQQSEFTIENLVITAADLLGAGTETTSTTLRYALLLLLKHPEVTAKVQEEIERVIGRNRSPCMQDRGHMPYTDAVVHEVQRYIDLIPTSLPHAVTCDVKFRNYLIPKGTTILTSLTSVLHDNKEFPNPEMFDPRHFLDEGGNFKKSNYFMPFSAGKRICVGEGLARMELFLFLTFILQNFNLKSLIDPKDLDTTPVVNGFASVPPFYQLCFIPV
# CYP2C19 inh – blocks human cytochrome P450 2C19; CYP2C19 Supersomes, luciferin-H EGE luminescence, 30 min; inhibition, % at 5 µM; hit rate 21% among 96,000; AID 778;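 active means CYP2C19 inhibition above a set limit at 5 µM in the primary screen, cut at about 50% in these data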;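 further: plate controls were negative control wells for no effect and 2.5 mM tranylcypromine positive control for full effect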
# MRP resist rev – compounds reversing MRP-mediated drug resistance. hit rate 0.04% among 85,000. differential viability (reversal), % at 10 µM. H69AR cells + 2 uM doxorubicin, CellTiter-Glo, 72 h;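 active means viability drop by adding the cancer drug above about 55%, with treated viability meeting a 40% cutoff, limit read from the data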;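 further: viability without doxorubicin minus viability with 2 µM doxorubicin for each compound; larger differential means the compound sensitizes cells more to doxorubicin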
# CYP2C9 activ – activators of human CYP2C9. recombinant CYP2C9, luciferin-H conversion, luminescence; stronger effect = higher value; factor 1 = untreated enzyme, 0 = blocked. hit rate 1.4% among 96,000. activation factor at 5 µM. AID 1024;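 active means activation factor of 2 or more for CYP2C9 at a 5 µM dose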;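 further: 0 = sulfaphenazole-blocked wells and 1 = vehicle-only wells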
# MRP1 act – activators of MRP-1 | H69AR cells + doxorubicin, viability rescue, CellTiter-Glo | viability increase, % at 10 µM | hit rate 0.61% among 140,000;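 active means viability gain under doxorubicin at or above a set limit, the compound median plus 3 SD, cut at about 4.7% in these data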;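 further: MRP-1 overexpressing cells given doxorubicin 25 µM after compound pretreatment; 18-22 h compound pretreatment then 72 h with doxorubicin before readout; 0% = doxorubicin-only wells and 100% = vehicle-treated cells without doxorubicin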
# CYP2C9 inhib – human CYP2C9 inhibition; P11712; CYP2C9 Supersomes, luciferin-H conversion, luminescence; inhibition, % at 5 µM; hit rate 20% among 96,000; AID 777;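 active means blocking of liver enzyme CYP2C9 beyond about 50% at 5 µM, limit read from the data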
# * hit, by the source's call; nt = no result given. The list is not random: actives were taken first. Their share in the collection is about 21%.
SMILES,CYP2C19 activ,CYP2C19 inh,MRP resist rev,CYP2C9 activ,MRP1 act,CYP2C9 inhib
CC(=O)N1c2ccccc2C(=O)OC1c1cccnc1 (configuration not stated),0.9,12.4,-6.9,0.9,-1.6,10.1
Cc1cc(C)c(S(=O)(=O)NCCn2c(C)cc3ccccc32)c(C)c1,0.3,72.9*,-13.8,0.1,-4.3,90.3*
CCOc1ccc(N/C(=C(/C(Cl)=C(Cl)Cl)[N+](=O)[O-])n2cncn2)cc1,0.4,60.7*,-0.5,0.3,-1.1,67.8*
COc1ccc(C(=O)CC(c2ccccc2)C2CCCCC2=O)cc1 (configuration not stated),0.8,20.3,7.9,0.3,0.3,72.6*
COCCSc1nnc(NS(=O)(=O)Cc2ccccc2)s1,0.9,5.6,4.2,0.3,-0.9,68.5*
CCOC(=O)Nc1nnc(-c2ccc(OC)c(OC)c2)s1,1,-1.0,0.2,1.3,-2.7,-28.3
Cc1ccc(SC(C)C(=O)NCc2cccnc2)cc1 (configuration not stated),0.7,27.3,13.7,0.7,-1.4,26.0
O=c1c2[nH]c3cccc(Cl)c3c2ncn1Cc1ccncc1,0.4,57.9*,7.9,0.5,-3.2,51.5*
COc1ccc(CCNC(=O)CSc2nn(-c3ccccc3)c(=S)s2)cc1OC,nt,nt,nt,nt,-0.6,nt
O=C(COc1ccc(Cl)cc1)N1CCN(c2ncccn2)CC1,0.3,66.6*,-2.9,0.5,0.9,53.6*
Cn1c(C(=O)N(Cc2ccccc2)Cc2cccs2)cc2sccc21,0.5,47.1,1.2,0.3,-0.6,73.2*
COCCCNc1nc(SCc2ccccc2)nc2sc3c(c12)CCC3,0.7,25.3,-8.0,0.4,-1.1,60.9*
COc1ccc2c(c1)c(=O)oc1cc(OCC(=O)N3CCCC(C)C3)ccc12 (configuration not stated),0,99.0*,-7.7,0.6,-3.3,44.0
O=C1CN(S(=O)(=O)c2ccccc2)CCN1S(=O)(=O)c1ccccc1,nt,nt,nt,nt,0.5,nt
COCC(=O)Nc1cc(C(=O)Nc2ccccc2C)ccc1Cl,0.8,17.0,nt,0.7,-1.8,29.7
O=C(CSc1nccc2ccccc12)N1CCN(c2ccccn2)CC1,0.3,66.3*,5.0,1.5,-4.3,-46.0
COc1cc(C(=S)N2CCCC2)ccc1O,0.1,88.4*,3.2,1.6,-2.2,-61.3
Cc1nn(-c2ccccc2)c(OC(=O)c2cccs2)c1S(=O)(=O)c1ccccc1,0.4,61.5*,nt,0.2,-1.0,79.9*
COc1ccc(/C=N/NC(=O)c2cc(C34CC5CC(CC(C5)C3)C4)[nH]n2)cc1O,0.6,40.3,nt,0.4,-2.2,58.9*
NC(=O)C1CCCN(C(=O)NC2CCCCC2)C1 (configuration not stated),1.1,-7.8,-1.4,0.9,-1.3,12.8
CCOC(=O)C1CCCCN1C(=O)CCc1c(C)nc2cc(-c3ccccc3)nn2c1C (configuration not stated),0.3,68.4*,-17.7,0.4,-1.9,60.1*
c1ccc(-c2nc(-c3ccccn3)no2)cc1,nt,nt,-1.2,nt,-4.2,nt
C=CCOc1c(Br)cc(/C=N/NC(=O)Cc2ccc(C(F)(F)F)cc2[N+](=O)[O-])cc1OC,nt,nt,nt,nt,-1.7,nt
c1ccc2c(c1)ncn2Cc1nnc2sc(-c3ccc4c(c3)OCO4)nn12,0.9,8.1,-1.4,0.2,-3.7,81.1*
Cc1onc(-c2c(Cl)cccc2Cl)c1C(=O)N/N=C(\N)COc1ccc(Cl)cc1,1,-2.0,nt,0.1,-1.9,85.8*
SMILES,CYP2C19 activ,CYP2C19 inh,MRP resist rev,CYP2C9 activ,MRP1 act,CYP2C9 inhib
CCOC(=O)N1CCN(C(=O)c2ccc3nc(N4CCC(C)CC4)sc3c2)CC1,0.8,20.1,nt,0.7,-0.3,34.7
CCCCn1nnc(NC(=S)NC(=O)c2ccc(-c3cccc(Cl)c3Cl)o2)n1,nt,nt,nt,nt,1.1,nt
Cc1cc(NC(=O)c2ccc(Cn3nc(C)c(Br)c3C)o2)no1,0.5,48.8,11.4,0.7,-1.0,31.5
CCCC(=O)N(CCc1ccc(OC)cc1)Cc1nc2ccccc2c(=O)[nH]1,0.7,30.7,10.7,0.8,-3.6,20.4
O=C(N/N=C/c1ccc(O)cc1O)/C(=C/c1ccccc1)CCO,nt,nt,nt,nt,2.0,nt
Cc1ccc(S(=O)(=O)NCCN=C(CN2CCCC2)NS(=O)(=O)c2ccc(C)cc2)cc1,0.7,25.5,-1.3,0,-1.3,96.8*
CCCCn1nc(NC(=O)c2cccs2)c2cc3ccccc3nc21,0.9,14.7,-2.2,0.5,0.2,46.5
COc1cc2c(cc1NC(=O)CSc1nnc(Cc3cccs3)n1Cc1ccco1)oc1ccccc12,0.4,58.5*,-10.6,0.2,-4.6,84.1*
O=C(NCCCCNC(=O)c1ccc(Br)s1)c1ccc(Br)s1,0.9,12.4,nt,0.5,0.4,45.8
N#C/C(=C(/O)COC(=O)CCCNC(=O)c1ccc(Cl)cc1)c1nc2ccccc2[nH]1,0.5,52.1*,-7.0,0.2,-1.3,76.4*
O=C(c1ccncc1)N(Cc1ccccc1)Cc1nc2ccccc2c(=O)[nH]1,0.4,55.7*,8.1,0.1,-1.5,92.7*
CN(Cc1cn(-c2ccccc2)nc1-c1ccc(Cl)cc1)C(=O)CCC(=O)O,nt,nt,nt,nt,-2.9,nt
O=C(Cn1ncnn1)OCc1ccccc1Cl,0.9,5.1,-6.9,1.2,0.8,-17.6
C=CC(C)Sc1nc2c(c(=O)n(C)c(=O)n2C)n1Cc1ccccc1Cl (configuration not stated),0.9,6.4,13.9,0.9,-1.2,12.6
CCOC(=O)CCCn1ncn2c(cc3occc32)c1=O,0.9,13.2,4.2,0.9,0.8,5.3
CCOC(=O)c1sc(NC(=O)Nc2ccc(Cl)cc2)nc1C,0.9,10.0,nt,0.9,1.4,14.6
CCN(C(=O)c1cc2cc3ccc(C)cc3nc2o1)c1ccc(OC)cc1,0.7,26.6,-0.9,0.7,6.6*,29.7
Cc1ccc(OCC(=O)Nc2ccc(S(=O)(=O)N3CCN(C)CC3)cc2)cc1,nt,nt,20.9,nt,-1.0,nt
O=C(C1CCC1)N(CCc1ccccc1)Cc1nc2ccccc2c(=O)[nH]1,0.4,64.4*,20.5,0.1,-0.4,85.1*
O=C(COc1ccc(S(=O)(=O)N2CCOCC2)cc1)Nc1ccccc1C(F)(F)F,0.9,9.2,10.3,0.8,-0.6,15.9
COc1ccc(OC)c(NC(=O)CNC(=O)c2cccs2)c1,0.5,53.6*,-2.1,0.8,-4.0,18.7
O=C(COC(=O)C1=COCCO1)Nc1ccc2c(c1)OCO2,1.1,-5.9,-3.7,1.1,-1.1,-5.9
O=C(CCN1CCc2ccccc2C1)Nc1ccccc1F,nt,nt,7.6,nt,-3.4,nt
COc1cc(OC)c(-c2nn3c(C4CCCCC4)nnc3s2)cc1OC,0.2,83.7*,-6.8,0.1,-2.3,85.1*
Cc1cc([N+](=O)[O-])nn1CCC(=O)NC1CCCCCC1,nt,nt,nt,nt,-0.5,nt
COc1cc(NS(=O)(=O)c2ccc3c(c2)n(C)c(=O)n3C)cc(OC)c1,0.4,59.3*,15.7,0.2,-3.8,84.4*

# Source: PubChem (several laboratories)
